Reference: PubChem BioAssay AID686978 (National Center for Advancing Translational Sciences (NCATS), 2013)
The whole screen tested about 420,000 compounds, of which about 64,000 (15%) were called active. Inconclusive results (about 27%) are left out. Not all results are given here. Unmarked numbers belong to inactive results. Calls follow the shape of the dose curve; as a rule, active = well fitted inhibition curve with a large enough effect; inconclusive = small, poorly fitted or top-dose-only effect; inactive = flat fitted curve, though single readings scatter.

Assay: qHTS for Inhibitors of human tyrosyl-DNA phosphodiesterase 1 (TDP1): qHTS in cells in absence of CPT; also: nearly all actives have a fitted effect of over 55% in size
Settings: DT40 Tdp1-/- hTDP1 cells, no CPT, ATP luminescence, 48 h; activity change, negative = growth inhibition: at 46.2 µM (top of the series)
Procedure, shortened: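 Growth of hTDP1-complemented DT40 Tdp1-knockout cells is measured by ATP luminescence after at least 48 hr compound exposure at 37 °C, with DMSO substituting for the 20 nM CPT used in the parallel screen.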
% is scaled to controls: 0 for no effect and ±100 for the full control effect; potency is read from the fitted curve at half-maximal effect.

SMILES | Potency | activity change, negative = growth inhibition [%]
CN(C)Cc1ccccc1C1(O)c2ccccc2CSc2ccccc21 (stereo unspecified) | 23.1 µM (active) | –
Cc1ccc(C(C)C)c(OCCSc2nc3ccccc3n2CC(=O)O)c1 | – | -2.5
CCOC(=O)c1cccnc1NC(=O)c1ccncc1 | – | 7.91
OC(COCc1ccco1)CN1CCN(c2ccccc2)CC1 (stereo unspecified) | – | -2.82
O=S(=O)(c1ccc2nc(N3CCN(c4cccc(Cl)c4)CC3)ccc2c1)N1CCCCC1 | – | -1.01
CC1(c2cccc(N)c2)OCCO1 | – | 1.06
NS(=O)(=O)c1ccc(NC(=O)C(=O)Nc2ccc3nc4n(c(=O)c3c2)CCCCC4)cc1 | – | 8.65
COc1ccc(NC(=O)CC(NC(C)c2ccccc2)C(=O)O)cc1 (stereo unspecified) | – | 1.75
Cc1ccc(S(=O)(=O)NCCC(=O)NCc2ccc(Cl)cc2)cc1C | – | -9.55
Cc1cccc(S(=O)(=O)c2cn(Cc3ccccc3)c3cc(N4CCOCC4)c(F)cc3c2=O)c1 | 20.6 µM (active) | –
Cc1ccc(CSCCNC(=O)CN(c2ccc(F)cc2)S(C)(=O)=O)cc1 | – | -11.4
Cc1cc(C)cc(NC(=O)CCCc2nc(-c3ccccc3Cl)no2)c1 | – | -11.2
CCOC(=O)c1c(/N=C/c2cc(C)ccc2O)sc2c1CCC2 | – | -29.3
CC(C)Oc1ccc(Cc2n[nH]c(=S)n2Cc2ccccc2)cc1Cl | – | -21.3
O=C(Nc1cccc(NC(=O)c2ccc(Br)cc2)c1)c1ccccc1 | – | -5.64
Cc1[nH]c2ccc(S(N)(=O)=O)cc2c1C | – | 1.87
O=Cc1c(Cl)cccc1Cl | – | -0.244
N#Cc1cccc(-c2ccc3ncnc(NCc4cccs4)c3c2)c1 | 23.1 µM (active) | –
OC[C@@H]1CN(Cc2ccc(Cl)cc2)C[C@H](n2cnc3c(NCc4ccncc4)ncnc32)O1 | – | -16.7
O=C(NC1CC(=O)N(c2ccc(F)cc2)C1)C1CCCCC1 (stereo unspecified) | inactive | –
COc1ccc(CCC(=O)N2CCN(S(=O)(=O)c3ccc(OC)cc3)CC2)cc1 | – | -32.4
COc1ccc(CCNc2nc(C)cc(C)n2)cc1OC | – | 0.652
COc1cc(OC)cc(C(=O)NNC(=O)CCOc2ccccc2OC)c1 | – | 17.1
Cc1ccc(-c2ccc(CN3C(C(C)C)C(=O)N(Cc4cn(CCC5OCCCO5)nn4)CCS3(=O)=O)cc2)cc1 (stereo unspecified) | 11.6 µM (active) | –
CCCN1CCN(CCCNC(=O)c2cnn(-c3ccc(C)cc3)c2-n2cccc2)CC1 | – | -27
O=C(COC(=O)/C=C/c1cccc(Cl)c1)NCCc1ccccc1 | – | -3.37

SMILES | Potency | activity change, negative = growth inhibition [%]
O=C(/C=C/c1cccs1)NCc1cccnc1 | – | -1.9
Cn1cc(C(=O)NCc2ccccc2F)cn1 | – | -12.8
CN(C)c1ccc(N/C=C/C(=O)C(F)(F)F)cc1 | – | -24.1
COc1ccc(CN2CCCC(C(=O)c3ccc(Cl)cc3)C2)cc1Cn1cncn1 (stereo unspecified) | 18.4 µM (active) | –
Cc1ccc(OCC(=O)Nn2cnc3ccccc32)cc1 | – | -10.1
O=C(CCCN1C(=O)c2ccccc2C1=O)Oc1ccc(Cl)cc1 | – | -8
COc1ccc(/C=C2\N=C3CCCN3C2=O)cc1 | – | 21.3
CCS(=O)(=O)NCCc1ccc(OC)c(OC)c1 | – | -19.1
Cc1ccc(S(=O)(=O)NC[C@H]2O[C@@H](n3cnc4c(N)ncnc43)[C@H](O)[C@@H]2O)s1 | – | -16.2
CN(C)C(CNC(=O)c1cccc(C#N)c1)c1ccco1 (stereo unspecified) | – | -2.74
COc1ccc(NC(=O)NC(C)c2c(-n3cccc3)sc(C)c2C)cc1OC (stereo unspecified) | 16.4 µM (active) | –
CC1=CCC2C(=O)N(c3cccc(C(=O)NC(C)c4ccccc4)c3)C(=O)C2C1 (stereo unspecified) | – | 7.3
O=C(N/N=C\c1cccc(Br)c1)c1ccccc1-n1cccc1 | – | -14
Cc1cc([N+](=O)[O-])ccc1NC1CCCC1 | – | 1.28
COc1ccc(CCNC(=O)COC(=O)c2cnc(Cl)c(Cl)c2)cc1 | – | 1.66
CC(C)c1ccc(NC(=O)c2ccc3c(O)c(S(=O)(=O)c4ccccc4)c(=O)[nH]c3c2)cc1 | – | -26.3
CC(=O)c1sc(N/N=C\c2ccc(C)cc2)nc1C | – | -6.34
O=C(COC(=O)CNS(=O)(=O)c1ccccc1)NC12CC3CC(CC(C3)C1)C2 | – | -26.4
O=C(NC1CCCCC1)c1ccc(Cn2c(SCc3ccccc3)nc3cccnc32)cc1 | – | -28.6
CCc1nc2ccc(C(=O)N3CCN(c4cc(Cl)ccc4C)CC3)cc2nc1CC | 18.4 µM (active) | –
CC(=O)NC1=NN(C(C)=O)C(C)(c2ccc(Cl)s2)S1 (stereo unspecified) | 5.17 µM (active) | –
O=C(CC1Oc2ccccc2NC1=O)NCc1ccc(F)cc1 (stereo unspecified) | – | -7.43
NC(=O)c1ccc(-c2csnn2)cc1 | – | -0.292
O=C(CCC(=O)OCc1ccc(Cl)cc1)Nc1ccccc1 | – | -0.379
CC1Cc2ccccc2N1C(=O)CSc1nnc(C2CC2)n1C (stereo unspecified) | – | -25.7
